# Laboratory results from PubChem BioAssay AID1508621 (National Center for Advancing Translational Sciences (NCATS), 2021).
# Results filed as inconclusive are left out. Entries that show only a call come without a potency. Calls of active or inactive are those of the source. Calls follow the shape of the dose curve; as a rule, active = well fitted inhibition curve with a large enough effect; inconclusive = small, poorly fitted or top-dose-only effect; inactive = no such curve, though single readings can be large or run the other way.
# Test: Confirmatory qHTS for Identification of Small Molecule Inhibitors of Huntingtin Promoter Activity; also: nearly all actives have a fitted effect of over 65% in size
# Conditions: HEK293 HTT promoter firefly luciferase reporter, 24 h; series mostly up to 57.5 µM
# Outline: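 Activity normalized between vehicle control (0%) and zero RLU (-100%) from firefly luminescence (Dual-Glo). Compounds, up to 57.5 uM final, incubated 24 h at 37C on HEK293 reporter cells plated 24 h earlier.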
# Potency is read from the fitted curve at half-maximal effect.
row,SMILES,Potency
1,Cc1cccc(CSc2cn(CC(=O)N3CCOCC3)c3ccccc23)c1,inactive
2,CCCN(c1ccccc1CC)S(=O)(=O)c1ccc2c(c1)CC(C)N2C(=O)C1CC1 (configuration not stated),13.5 µM (active)
3,COc1ccc(C(=O)Nc2cccc(-c3cn4ccsc4n3)c2)c(OC)c1,inactive
4,CCN(C(=O)CSc1nc(-c2ccccc2)no1)c1cccc(C)c1,inactive
5,CC(C)c1ccc(NC(=O)C2CCN(c3nc(-c4ccc(C(C)C)cc4)no3)CC2)cc1,0.0953 µM (active)
6,CC(C)[C@H](CO)Nc1nc(Nc2ccc(C(=O)O)c(Cl)c2)c2ncn(C(C)C)c2n1,inactive
7,CCc1ccc2c(c1)-c1ccccc1S(=O)(=O)N2CC(=O)N1CCCCC1,inactive
8,O=C(Nc1cccc(C(=O)N2CCN(c3ccc(Cl)cc3)CC2)c1)c1nsc2ccccc12,inactive
9,O=C(C=Cc1ccc(CN(CCO)CCc2c[nH]c3ccccc23)cc1)NO,inactive
10,COc1ccc(-c2nnc(C3CCN(C(=O)c4ccccc4F)CC3)o2)cc1,inactive
11,CC(C)c1ccc(Cc2cnc(NC(=O)c3ccc4c(c3)CC(c3ccccc3)OC4=O)s2)cc1 (configuration not stated),3.79 µM (active)
12,O=C(c1ccc2c(c1)N(Cc1ccccc1)C(=O)c1ccccc1S2(=O)=O)N1CCCCCC1,inactive
13,O=C(CCCCCCNC(=O)c1cnc(N(c2ccccc2)c2ccccc2)nc1)NO,inactive
14,CCN(Cc1ccccc1)C(=O)c1cc(-c2ccccc2)n[nH]1,inactive
15,Cn1cnc(=N)c2[nH]cnc21,inactive
16,CCOC(=O)C1CCN(C(=O)Cn2c(-c3cccs3)cc3cc(Cl)ccc32)CC1,inactive
17,CCN(CC)CCOc1ccc(C(=C(Cl)c2ccccc2)c2ccccc2)cc1,inactive
18,CCC(=O)N1CCc2cc(S(=O)(=O)NCCC(=O)Nc3ccc(CC)cc3)ccc21,inactive
19,COc1cc(OC)cc(C(=O)Nc2c(C(=O)Nc3ccc(F)cc3)oc3ccccc23)c1,inactive

row,SMILES,Potency
1,COc1ccc(NC(=O)Cn2c(SCc3ccc(C)cc3)nc3cccnc32)cc1OC,inactive
2,Cc1cc(SCC(=O)Nc2nsc(-c3ccc(C(C)(C)C)cc3)n2)nc2ccccc12,inactive
3,Cc1ccc(C2=CC(c3ccc(Cl)cc3)n3nc(-c4ccc(C)cc4)nc3N2)cc1 (configuration not stated),inactive
4,COc1ccc(S(=O)(=O)Nc2cc(-c3cn4ccc(C)cc4n3)ccc2C)cc1OC,inactive
5,O=C(CCCCCCC(=O)Nc1ccccc1)NO,inactive
6,CCN(CC)CCNC(=O)c1c(C)[nH]c(C=C2C(=O)Nc3ccc(F)cc32)c1C,inactive
7,Cc1cc(C)c(Cn2c3ccccc3c3cnn(CC(=O)N4CCCCC4)c(=O)c32)c(C)c1,inactive
8,Cc1ccccc1Cn1c(=O)n(Cc2ccco2)c(=O)c2oc3ccccc3c21,inactive
9,O=C(NCc1cccs1)c1ccc(Cn2c(SCc3ccc(F)cc3)nc3cccnc32)cc1,inactive
10,CC(=O)Nc1ccc(S(=O)(=O)Nc2cc(-c3cn4ccccc4n3)ccc2C)cc1,inactive
11,CCOc1ccc(C2=C(C(=O)CC)Sc3nncn3N2C(=O)CC)cc1,inactive
12,Cc1cc(Nc2cccc(C(F)(F)F)c2)nc2ccc(NC(=O)c3cccnc3)cc12,19 µM (active)
13,CCOc1ccc(Nc2ncnc3c2nc2n3CCCCC2)cc1,inactive
14,CC(C)[C@H](C(=O)Nc1ccc(C(=O)NO)cc1)c1ccccc1,inactive
15,Cn1cc(CNCC2CCN(c3ncc(C(=O)NO)cn3)CC2)c2ccccc21,inactive
16,O=C(CN1c2ccc(Br)cc2-c2ccccc2S1(=O)=O)N1CCCCC1,inactive
17,CN(C)C(=O)COC(=O)Cc1ccc(OC(=O)c2ccc(N=C(N)N)cc2)cc1,inactive
18,Cc1ccccc1OCc1ccc(-c2nc(C#N)c(NCc3cccnc3)o2)o1,19 µM (active)
